{"source": "the supplement of paper PMC9794691", "assay_in_all_cases": "area under confluence curve of osimertinib + compound combination regimen (DTP regrowth); compare to osimertinib-only DTP control AUC of the same experiment (AUC (confluence x time, arbitrary))", "key": {"[1]": {"system": "H1975", "method_in_brief": "(§1)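 The area under the IncuCyte confluence–time curve, calculated in Prism and taken as the median of triplicates where available, is the value reported. It was measured in EGFR-mutant NSCLC lines that received the EGFR inhibitor either alone, followed by a test compound, or together with a fixed-dose test compound until the persister stage (10–21 days) and then drug-free medium. Medium was refreshed every 3–4 days until the inhibitor-only wells were confluent again.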"}, "[2]": {"system": "HCC2279", "method_in_brief": "as §1"}, "[3]": {"system": "HCC2935", "method_in_brief": "as §1"}, "[4]": {"system": "HCC4006", "method_in_brief": "as §1"}, "[5]": {"system": "HCC827", "method_in_brief": "as §1"}, "[6]": {"system": "II-18", "method_in_brief": "as §1"}, "[7]": {"system": "PC9", "method_in_brief": "as §1"}}, "data": [{"compound": "COc1nn(C)cc1Nc1nccc(-c2c[nH]c3c(NC(=O)[C@@H](C)N4CCN(C)CC4)cccc23)n1", "note": "+ C=CC(=O)Nc1cc(Nc2nccc(-c3cn(C)c4ccccc34)n2)c(OC)cc1N(C)CCN(C)C [osimertinib]", "values": [{"measurement": "area under confluence curve", "setting": "[1]; test compound dose 1000 nM, dosing schedule: sequential, osimertinib-only DTP control AUC in same experiment: 22968, DMSO control AUC in same experiment: 15857", "value": 19800}, {"measurement": "area under confluence curve", "setting": "[1]; test compound dose 1000 nM, dosing schedule: upfront, osimertinib-only DTP control AUC in same experiment: 27164, DMSO control AUC in same experiment: 15857", "value": 18200}, {"measurement": "area under confluence curve", "setting": "[2]; test compound dose 1000 nM, dosing schedule: sequential, osimertinib-only DTP control AUC in same experiment: 26096, DMSO control AUC in same experiment: 14404", "value": 23400}, {"measurement": "area under confluence curve", "setting": "[2]; test compound dose 1000 nM, dosing schedule: upfront, osimertinib-only DTP control AUC in same experiment: 33120, DMSO control AUC in same experiment: 14404", "value": 31200}, {"measurement": "area under confluence curve", "setting": "[3]; test compound dose 1000 nM, dosing schedule: sequential, osimertinib-only DTP control AUC in same experiment: 22314, DMSO control AUC in same experiment: 19215", "value": 20700}, {"measurement": "area under confluence curve", "setting": "[3]; test compound dose 1000 nM, dosing schedule: upfront, osimertinib-only DTP control AUC in same experiment: 29846, DMSO control AUC in same experiment: 19215", "value": 31500}, {"measurement": "area under confluence curve", "setting": "[4]; test compound dose 1000 nM, dosing schedule: sequential, osimertinib-only DTP control AUC in same experiment: 12791, DMSO control AUC in same experiment: 18415", "value": 12900}, {"measurement": "area under confluence curve", "setting": "[4]; test compound dose 1000 nM, dosing schedule: upfront, osimertinib-only DTP control AUC in same experiment: 17269, DMSO control AUC in same experiment: 18415", "value": 18700}, {"measurement": "area under confluence curve", "setting": "[5]; test compound dose 1000 nM, dosing schedule: sequential, osimertinib-only DTP control AUC in same experiment: 15330, DMSO control AUC in same experiment: 21320", "value": 10400}, {"measurement": "area under confluence curve", "setting": "[5]; test compound dose 1000 nM, dosing schedule: upfront, osimertinib-only DTP control AUC in same experiment: 20798, DMSO control AUC in same experiment: 21320", "value": 15000}, {"measurement": "area under confluence curve", "setting": "[6]; test compound dose 1000 nM, dosing schedule: sequential, osimertinib-only DTP control AUC in same experiment: 8624, DMSO control AUC in same experiment: 11834", "value": 1310}, {"measurement": "area under confluence curve", "setting": "[6]; test compound dose 1000 nM, dosing schedule: upfront, osimertinib-only DTP control AUC in same experiment: 10856, DMSO control AUC in same experiment: 11834", "value": 1640}, {"measurement": "area under confluence curve", "setting": "[7]; test compound dose 1000 nM, dosing schedule: sequential, osimertinib-only DTP control AUC in same experiment: 10968, DMSO control AUC in same experiment: 21594", "value": 8030}, {"measurement": "area under confluence curve", "setting": "[7]; test compound dose 1000 nM, dosing schedule: upfront, osimertinib-only DTP control AUC in same experiment: 17834, DMSO control AUC in same experiment: 21594", "value": 15000}]}, {"compound": "Cc1cc(Nc2ncnc3ccc(NC4=NC(C)(C)CO4)cc23)ccc1Oc1ccn2ncnc2c1", "note": "[Tucatinib] + C=CC(=O)Nc1cc(Nc2nccc(-c3cn(C)c4ccccc34)n2)c(OC)cc1N(C)CCN(C)C [osimertinib]", "values": [{"measurement": "area under confluence curve", "setting": "[7]; test compound dose 1000 nM, dosing schedule: sequential, osimertinib-only DTP control AUC in same experiment: 13992, DMSO control AUC in same experiment: 30002", "value": 11100}, {"measurement": "area under confluence curve", "setting": "[7]; test compound dose 1000 nM, dosing schedule: sequential, osimertinib-only DTP control AUC in same experiment: 16279, DMSO control AUC in same experiment: 29345", "value": 17500}, {"measurement": "area under confluence curve", "setting": "[7]; test compound dose 1000 nM, dosing schedule: upfront, osimertinib-only DTP control AUC in same experiment: 19769, DMSO control AUC in same experiment: 29345", "value": 18600}, {"measurement": "area under confluence curve", "setting": "[7]; test compound dose 1000 nM, dosing schedule: upfront, osimertinib-only DTP control AUC in same experiment: 22377, DMSO control AUC in same experiment: 30002", "value": 17200}]}, {"compound": "Cc1nc(Nc2ncc(C(=O)Nc3c(C)cccc3Cl)s2)cc(N2CCN(CCO)CC2)n1", "note": "[Dasatinib] + C=CC(=O)Nc1cc(Nc2nccc(-c3cn(C)c4ccccc34)n2)c(OC)cc1N(C)CCN(C)C [osimertinib]", "values": [{"measurement": "area under confluence curve", "setting": "[1]; test compound dose 100 nM, dosing schedule: upfront, osimertinib-only DTP control AUC in same experiment: 18969, DMSO control AUC in same experiment: 14522", "value": 1440}, {"measurement": "area under confluence curve", "setting": "[2]; test compound dose 100 nM, dosing schedule: upfront, osimertinib-only DTP control AUC in same experiment: 43517, DMSO control AUC in same experiment: 29252", "value": 15300}, {"measurement": "area under confluence curve", "setting": "[3]; test compound dose 100 nM, dosing schedule: upfront, osimertinib-only DTP control AUC in same experiment: 10360, DMSO control AUC in same experiment: 13875", "value": 3810}, {"measurement": "area under confluence curve", "setting": "[4]; test compound dose 100 nM, dosing schedule: upfront, osimertinib-only DTP control AUC in same experiment: 21234, DMSO control AUC in same experiment: 16638", "value": 4610}, {"measurement": "area under confluence curve", "setting": "[5]; test compound dose 100 nM, dosing schedule: upfront, osimertinib-only DTP control AUC in same experiment: 39553, DMSO control AUC in same experiment: 30859", "value": 3890}, {"measurement": "area under confluence curve", "setting": "[6]; test compound dose 30 nM, dosing schedule: upfront, osimertinib-only DTP control AUC in same experiment: 13359, DMSO control AUC in same experiment: 11408", "value": 2420}]}, {"compound": "COc1nnc2ccc(N3CCC(c4ccc(OCCN5CCN(C)C(=O)[C@H]5C)cc4)CC3)nn12", "note": "+ C=CC(=O)Nc1cc(Nc2nccc(-c3cn(C)c4ccccc34)n2)c(OC)cc1N(C)CCN(C)C [osimertinib]", "values": [{"measurement": "area under confluence curve", "setting": "[1]; test compound dose 300 nM, dosing schedule: sequential, osimertinib-only DTP control AUC in same experiment: 12533, DMSO control AUC in same experiment: 14522", "value": 3520}, {"measurement": "area under confluence curve", "setting": "[1]; test compound dose 300 nM, dosing schedule: upfront, osimertinib-only DTP control AUC in same experiment: 18969, DMSO control AUC in same experiment: 14522", "value": 15900}, {"measurement": "area under confluence curve", "setting": "[2]; test compound dose 300 nM, dosing schedule: sequential, osimertinib-only DTP control AUC in same experiment: 5698, DMSO control AUC in same experiment: 27284", "value": 2470}, {"measurement": "area under confluence curve", "setting": "[2]; test compound dose 300 nM, dosing schedule: upfront, osimertinib-only DTP control AUC in same experiment: 30623, DMSO control AUC in same experiment: 27284", "value": 13900}, {"measurement": "area under confluence curve", "setting": "[3]; test compound dose 300 nM, dosing schedule: sequential, osimertinib-only DTP control AUC in same experiment: 9121, DMSO control AUC in same experiment: 11459", "value": 2580}, {"measurement": "area under confluence curve", "setting": "[3]; test compound dose 300 nM, dosing schedule: upfront, osimertinib-only DTP control AUC in same experiment: 12748, DMSO control AUC in same experiment: 11459", "value": 4310}, {"measurement": "area under confluence curve", "setting": "[4]; test compound dose 30 nM, dosing schedule: sequential, osimertinib-only DTP control AUC in same experiment: 14882, DMSO control AUC in same experiment: 10921", "value": 6680}, {"measurement": "area under confluence curve", "setting": "[4]; test compound dose 30 nM, dosing schedule: upfront, osimertinib-only DTP control AUC in same experiment: 18913, DMSO control AUC in same experiment: 10921", "value": 5730}, {"measurement": "area under confluence curve", "setting": "[5]; test compound dose 300 nM, dosing schedule: sequential, osimertinib-only DTP control AUC in same experiment: 18675, DMSO control AUC in same experiment: 48895", "value": 4180}, {"measurement": "area under confluence curve", "setting": "[5]; test compound dose 300 nM, dosing schedule: upfront, osimertinib-only DTP control AUC in same experiment: 25542, DMSO control AUC in same experiment: 48895", "value": 12300}, {"measurement": "area under confluence curve", "setting": "[6]; test compound dose 30 nM, dosing schedule: sequential, osimertinib-only DTP control AUC in same experiment: 16416, DMSO control AUC in same experiment: 18996", "value": 4370}, {"measurement": "area under confluence curve", "setting": "[6]; test compound dose 30 nM, dosing schedule: upfront, osimertinib-only DTP control AUC in same experiment: 18996, DMSO control AUC in same experiment: 18996", "value": 14400}, {"measurement": "area under confluence curve", "setting": "[7]; test compound dose 300 nM, dosing schedule: sequential, osimertinib-only DTP control AUC in same experiment: 3562, DMSO control AUC in same experiment: 31840", "value": 2500}, {"measurement": "area under confluence curve", "setting": "[7]; test compound dose 300 nM, dosing schedule: sequential, osimertinib-only DTP control AUC in same experiment: 10968, DMSO control AUC in same experiment: 21594", "value": 7840}, {"measurement": "area under confluence curve", "setting": "[7]; test compound dose 300 nM, dosing schedule: sequential, osimertinib-only DTP control AUC in same experiment: 12231, DMSO control AUC in same experiment: 19076", "value": 5480}, {"measurement": "area under confluence curve", "setting": "[7]; test compound dose 300 nM, dosing schedule: sequential, osimertinib-only DTP control AUC in same experiment: 12891, DMSO control AUC in same experiment: 44384", "value": 2120}, {"measurement": "area under confluence curve", "setting": "[7]; test compound dose 300 nM, dosing schedule: upfront, osimertinib-only DTP control AUC in same experiment: 16535, DMSO control AUC in same experiment: 19076", "value": 15300}, {"measurement": "area under confluence curve", "setting": "[7]; test compound dose 300 nM, dosing schedule: upfront, osimertinib-only DTP control AUC in same experiment: 16570, DMSO control AUC in same experiment: 44384", "value": 19700}, {"measurement": "area under confluence curve", "setting": "[7]; test compound dose 300 nM, dosing schedule: upfront, osimertinib-only DTP control AUC in same experiment: 17834, DMSO control AUC in same experiment: 21594", "value": 15800}, {"measurement": "area under confluence curve", "setting": "[7]; test compound dose 300 nM, dosing schedule: upfront, osimertinib-only DTP control AUC in same experiment: 19015, DMSO control AUC in same experiment: 31840", "value": 27400}]}, {"compound": "CN(C)C(=O)c1cc2cnc(Nc3ccc(N4CCNCC4)cn3)nc2n1C1CCCC1", "note": "[Ribociclib] + C=CC(=O)Nc1cc(Nc2nccc(-c3cn(C)c4ccccc34)n2)c(OC)cc1N(C)CCN(C)C [osimertinib]", "values": [{"measurement": "area under confluence curve", "setting": "[7]; test compound dose 300 nM, dosing schedule: sequential, osimertinib-only DTP control AUC in same experiment: 23366, DMSO control AUC in same experiment: 88996", "value": 13600}, {"measurement": "area under confluence curve", "setting": "[7]; test compound dose 300 nM, dosing schedule: upfront, osimertinib-only DTP control AUC in same experiment: 29852, DMSO control AUC in same experiment: 88996", "value": 20500}]}, {"compound": "C[C@@H](c1ccc2nccn2c1)n1nnc2ncc(-c3cnn(C)c3)nc21", "note": "[Savolitinib] + C=CC(=O)Nc1cc(Nc2nccc(-c3cn(C)c4ccccc34)n2)c(OC)cc1N(C)CCN(C)C [osimertinib]", "values": [{"measurement": "area under confluence curve", "setting": "[7]; test compound dose 1000 nM, dosing schedule: sequential, osimertinib-only DTP control AUC in same experiment: 12535, DMSO control AUC in same experiment: 43316", "value": 7800}, {"measurement": "area under confluence curve", "setting": "[7]; test compound dose 1000 nM, dosing schedule: upfront, osimertinib-only DTP control AUC in same experiment: 15354, DMSO control AUC in same experiment: 43316", "value": 11900}]}]}
